Results as given in PubChem BioAssay (EPA / NIEHS).
Where “and” joins values, the source holds several entries; their conditions need not be identical. Equal entries are not always repeated. The source holds several records for some structures; these can differ, active in one and inactive in another. Calls of active or inactive are those of the source. How the source made its calls: active means hit-call score of the fitted dose curve at least 0.9, where 1 is the maximum; inactive means score below 0.9.

Each compound was assayed on Tumor necrosis factor (Homo sapiens) (UniProt P01375) (assay: BSK_BT_xTNFa: BioMAP Diversity Plus: BT Assay for Tumor necrosis factor alpha (TNF-alpha) Biomarker Activity (AID 2284230)). Conditions: primary human B cells with PBMC.
Description: BSK_BT is a cell-based, multiplexed-readout assay that uses B cell and peripheral blood mononuclear cells, a human vascular primary cell co-culture, with measurements taken at 24 hours after chemical dosing in a microplate: 96-well plate.BSK_BT_xTNFa is an assay component of the BSK_BT assay. It measures secreted TNF-alpha related to regulation of gene expression using LumineX xMAP technology.Data from the assay component BSK_BT_xTNFa was analyzed at the endpoint, BSK_BT_xTNFa, in the positive analysis fitting direction relative to DMSO as the negative control and baseline of activity. Using a type of cytokine quantitation reporter, gain or loss-of-signal activity can be used to understand protein changes. To generalize the intended target to other relatable targets, this assay endpoint is annotated to the 'cytokine' intended target family, where the subfamily is 'inflammatory factor'.
The levels of cell surface (or secreted, indicated by the prefix "s") biomarker endpoints were measured by ELISA. Overt cytotoxicity to cells in confluent adherent cultures (all systems other than the BT system) was assessed by measuring total protein levels using sulforhodamine B (SRB) staining in parallel cultures at the time of biomarker measurements, indicated as SRB endpoints. For proliferation assays for adherent cell types, individual cell types are cultured at sub-confluence and relative cell numbers quantified by SRB staining at time points optimized for each system (48 h: 3C and CASM3C systems; 72 h: BT and HDF3CGF systems; 96 h: SAg system). SRB was performed by staining cells with 0.1% SRB after fixation with 10% TCA and reading wells at 560 nm.Viability and proliferation of PBMC (T cells) was quantified by Alamar Blue reduction for the SAg and BT systems. For PBMC viability (referred to as PBMC Cytotoxicity within the assay endpoint names), cells were plated (75,000/well in a 96-well plate) and then chemical samples added for 1 h before addition of activators, SEB and TSST-1 (20 ng/mL final concentration each). Cells were incubated for 90 h. Then, Alamar Blue (20 uL/well) (Invitrogen, Cat DAL1100) was added for 6 h, and the plates were read with a fluorescence microplate reader at 546/580 nm (excitation/emission). For PBMC proliferation, cells were plated and activated as above but incubated for only 16 h prior to addition of Alamar Blue. Plates were read after 6 h.

Chain of Tumor necrosis factor (Homo sapiens) (P01375 whole entry, looked up): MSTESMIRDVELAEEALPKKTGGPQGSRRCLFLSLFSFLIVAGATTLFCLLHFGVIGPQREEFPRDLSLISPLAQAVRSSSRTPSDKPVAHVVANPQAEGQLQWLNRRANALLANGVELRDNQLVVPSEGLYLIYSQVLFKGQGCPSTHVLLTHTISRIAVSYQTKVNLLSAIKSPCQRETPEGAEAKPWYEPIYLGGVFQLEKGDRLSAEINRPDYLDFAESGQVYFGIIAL

Structure (SMILES)	outcome	AC50
NC(=O)C(F)(F)C(F)(F)C(F)(F)C(F)(F)C(F)(F)C(F)(F)C(F)(F)F	inactive	–
Nc1cc([N+](=O)[O-])cc(Cl)c1O	inactive	–
O=S(=O)(Cl)C(F)(F)C(F)(F)C(F)(F)C(F)(F)C(F)(F)C(F)(F)C(F)(F)C(F)(F)F	inactive	15.9 µM (active)
NC(=O)C(F)(F)C(F)(F)C(F)(F)C(F)(F)C(N)=O	inactive	0.221 µM (active)
O=C(Cl)C(F)(F)C(F)(F)C(F)(F)C(F)(F)C(F)(F)C(F)(F)F	inactive	–
NS(=O)(=O)C(F)(F)C(F)(F)C(F)(F)C(F)(F)C(F)(F)C(F)(F)F	inactive	–
CN(C(=O)C(F)(F)C(F)(F)C(F)(F)F)[Si](C)(C)C	inactive	–
OCC(O)CC(F)(F)C(F)(F)C(F)(F)C(F)(F)F (stereo not given)	inactive	0.153 µM (active)
CCN(CCO)S(=O)(=O)C(F)(F)C(F)(F)C(F)(F)C(F)(F)C(F)(F)C(F)(F)C(F)(F)C(F)(F)F	–	21.7 µM (active) and 30 µM (active)
O=C(O)C(F)(F)C(F)(F)C(F)(F)C(F)(F)C(F)(F)C(F)(F)C(F)F	inactive	–
C=CC(=O)OCC(F)(F)C(F)(F)C(F)(F)COC(=O)C=C	–	8.9 µM (active) and 9.3 µM (active)
NC(O)(C(F)(F)F)C(F)(F)F	inactive	–
OC(O)C(F)(F)C(F)(F)F	inactive	–
Brc1nc2ccccc2s1	inactive	–
CC(C)CCCC(C)CCO (stereo not given)	inactive	–
O=S(=O)(OCC(F)(F)F)C(F)(F)C(F)(F)C(F)(F)C(F)(F)F	inactive	3.48 µM (active)
O=C(O)C(F)(F)C(F)(F)C(F)(F)OC(F)(F)F	inactive	–
CCOC(=O)CC(=O)C(F)(F)C(F)(F)F	inactive	–

Structure (SMILES)	outcome	AC50
CCN(CC)c1ccc(N=Nc2ccccc2)cc1	–	31 µM (active)
C=CC(=O)OCCC(F)(F)C(F)(F)C(F)(F)C(F)(F)F	–	38.4 µM (active) and 30 µM (active)
OCC(O)CC(F)(F)C(F)(F)C(F)(F)C(F)(F)C(F)(F)C(F)(F)C(F)(F)C(F)(F)F (stereo not given)	inactive	–
CCOC(C=C(C)CCC=C(C)C)OCC	inactive	–
C[C@]12CC[C@H]3C(=CCc4cc(O)ccc43)[C@@H]1CCC2=O	inactive	–
C[Si](Cl)(Cl)CCC(F)(F)C(F)(F)C(F)(F)C(F)(F)C(F)(F)C(F)(F)F	inactive	3.33 µM (active)
CC(C)(C)c1cc(CCC(=O)NCCCCCCNC(=O)CCc2cc(C(C)(C)C)c(O)c(C(C)(C)C)c2)cc(C(C)(C)C)c1O	inactive	–
COC(F)(C(F)F)C(F)(F)F (stereo not given)	inactive	–
FC(F)(F)C(F)(F)C(F)(F)CC1CO1 (stereo not given)	inactive	–
OCC(F)(F)C(F)(F)C(F)(F)C(F)(F)C(F)(F)C(F)(F)CO	inactive	–
NC(=O)C(F)(F)C(F)(F)C(F)(F)F	inactive	–
Cc1cc(O)c(C(C)(C)C)cc1C(C)(C)C	–	33.3 µM (active)
OCC(F)(F)C(F)(F)C(F)(F)CO	inactive	–
Cc1cnccn1	inactive	–
NCC(F)(F)C(F)(F)C(F)(F)C(F)(F)C(F)(F)C(F)(F)C(F)(F)C(F)(F)F	inactive	–
Cc1ccc(O)c(-n2nc3ccccc3n2)c1	inactive	–
O=C1C=CC(=O)N1c1ccc(Cc2ccc(N3C(=O)C=CC3=O)cc2)cc1	–	4.89 µM (active)
